Test results taken from PubChem BioAssay (Tox21).
Several values for one entry are separate records, joined by “and”; a condition that tells them apart may be missing. Equal values may be shown once. Records with an inconclusive call do not appear. Entries that show only a call come without a potency. Some structures have more than one record in an assay (separate samples or runs), and their calls can disagree. Activity calls are given as the source filed them. Unless noted, the call rests on the fitted dose curve; in most records, active means well fitted curve in the direction sought with a large enough effect in the repeat runs; inconclusive means weak or mixed curves; inactive means no such curve, though single readings can be large; an effect the other way counts as inactive or inconclusive.

What was measured:
[1] = molecular target: Progesterone receptor (Homo sapiens) (UniProt P06401); assay: qHTS assay to identify small molecule agonists of the progesterone receptor (PR) signaling pathway (AID 1346784; calls by dose curve; further: nearly all actives have a fitted effect of over 30% in size)
How it was run: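 Compounds were tested for PR agonism in HEK 293T cells bearing a beta-lactamase gene under UAS control. Treatment lasted 16 hr at 37C; signal came from fluorescence of a FRET substrate.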

[2] = qHTS assay to identify small molecule antagonists of the progesterone receptor (PR) signaling pathway - cell viability counter screen (AID 1346798); further: nearly all actives have a fitted effect of over 50% in size; further: potency means the concentration at half of the fitted maximal effect
How it was run: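 Following a 4 hr attachment, PR-UAS-bla HEK293T cells in charcoal-stripped FBS medium were exposed to compounds with R5020 for 16 hr; CellTiter-Glo was added and luminescence read after 30 min at room temperature.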

[3] = qHTS assay to identify small molecule agonists of the progesterone receptor (PR) signaling pathway - cell viability counter screen (AID 1346799; calls by dose curve; further: nearly all actives have a fitted effect of over 45% in size; further: potency means the concentration at half of the fitted maximal effect)
How it was run: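 Here, 3,000 PR-UAS-bla HEK293T cells per well were treated with compounds for 16 hr after a 6 hr preincubation at 37C and 5% CO2; cell viability is the CellTiter-Glo luminescence signal.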

[4] = qHTS assay to identify small molecule antagonists of the TGF-beta/Smad signaling pathway - cell viability counter screen (AID 1346824); further: nearly all actives have a fitted effect of over 50% in size; further: potency means the concentration at half of the fitted maximal effect
How it was run: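 SBE-bla HEK 293T cells, incubated overnight, then compound plus 0.25 ng/mL TGF-beta1 (stock added) for 5 hr at 37 C. Viability was read in the same wells by CellTiter-Glo luminescence after 30 min at room temperature.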

[5] = qHTS assay to identify small molecule agonists of the TGF-beta/Smad signaling pathway - cell viability counter screen (AID 1346829); further: nearly all actives have a fitted effect of over 45% in size; further: potency means the concentration at half of the fitted maximal effect
How it was run: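 In parallel with the Smad reporter read, viability of HEK 293T cells stably carrying SBE-bla is quantified by ATP luminescence following 5 hr compound treatment.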

[6] = molecular target: Thyrotropin-releasing hormone receptor (Homo sapiens) (UniProt P34981); assay: qHTS assay to identify small molecule antagonists of the thyrotropin-releasing hormone receptor (TRHR) signaling pathway (AID 1346877; active means well fitted inhibition curve with a large enough effect in the repeat runs, not every such curve was filed as active; further: potency means the concentration at half of the fitted maximal effect)
How it was run: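 TRHR-expressing HEK293 cells loaded with calcium dye for 2 h at 37 C; compounds pre-incubated 5 min at room temperature before TRH challenge at 1 nM final. Intracellular calcium fluorescence read kinetically for 3 min; 15 concentrations in triplicate.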

[7] = molecular target: Thyrotropin-releasing hormone receptor (Homo sapiens) (UniProt P34981); assay: qHTS assay to identify small molecule agonists of the thyrotropin-releasing hormone receptor (TRHR) signaling pathway (AID 1346891; calls by dose curve; further: series mostly up to about 58 µM)
How it was run: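 Screening of agonists relied on calcium signalling in HEK293 cells expressing human TRHR: dye loading 2 h at 37 °C preceded compound addition and a 3-min fluorescence time course.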

[8] = Human pregnane X receptor (PXR) small molecule agonists, qHTS cell viability counter screen (AID 1346977); further: nearly all actives have a fitted effect of over 50% in size; further: potency means the concentration at half of the fitted maximal effect
How it was run: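 Tox21 qHTS format; PXR-Luc HepG2, 2,000/well, charcoal-stripped FBS 5%. Cpd exposure 24hr. Read: CellTiter-Fluor fluorescence, multiplexed with luciferase.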

[9] = Caspase-3/7 induction in HepG2 cells by small molecules, qHTS assay (AID 1346978); further: nearly all actives have a fitted effect of over 15% in size
How it was run: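 Wild-type HepG2 cells, 2,000/well, settled 5 hr at 37 C and 5% CO2, then compound-treated for 17 hr; caspase-3/7 activity read by luminescent Caspase-Glo 3/7 after 30 min at room temperature.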

[10] = Caspase-3/7 induction in CHO-K1 cells by small molecules, qHTS cell viability counter screen (AID 1346979); further: nearly all actives have a fitted effect of over 35% in size; further: potency means the concentration at half of the fitted maximal effect
How it was run: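 CellTiter-Fluor viability check, qHTS format: wild-type CHO-K1, 16hr compound treatment, 1hr reagent incubation, fluorescence read.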

[11] = Caspase-3/7 induction in CHO-K1 cells by small molecules, qHTS assay (AID 1346980); further: nearly all actives have a fitted effect of over 15% in size
How it was run: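 Wild-type CHO-K1 cells exposed to compounds for 17hr at 37 C, 5% CO2. Caspase-3/7 activity then measured by Caspase-Glo 3/7 luminescence after 30min at room temperature.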

[12] = Caspase-3/7 induction in HepG2 cells by small molecules, qHTS cell viability counter screen (AID 1346981); further: nearly all actives have a fitted effect of over 30% in size; further: potency means the concentration at half of the fitted maximal effect
How it was run: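 Wild-type HepG2 cells, 2,000/well, settled 5 hr at 37 C, 5% CO2 before compound addition. Viability read by CellTiter-Fluor fluorescence, reagent added after 16 hr compound exposure, then 1 hr at 37C, in the same wells as the caspase read.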

[13] = molecular target: Nuclear receptor subfamily 1 group I member 2 (Homo sapiens) (UniProt O75469); assay: Human pregnane X receptor (PXR) small molecule agonists, qHTS assay (AID 1346982); further: nearly all actives have a fitted effect of over 35% in size; further: potency means the concentration at half of the fitted maximal effect
How it was run: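 PXR-Luc HepG2 reporter cells (CYP3A4-driven luciferase) in 5% charcoal-stripped FBS medium, plated 5 h before compound addition, then treated 24 h at 37C. Luciferase read by ONE-Glo luminescence after 30 min at room temperature.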

[14] = molecular target: Progesterone receptor (Homo sapiens) (UniProt P06401); assay: qHTS assay to identify small molecule antagonists of the progesterone receptor (PR) signaling pathway (AID 1346795; active means well fitted inhibition curve with a large enough effect in the signal ratio in the repeat runs, not every such curve was filed as active; the % refers to the signal ratio; further: potency means the concentration at half of the fitted maximal effect)
How it was run: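 In HEK293T cells bearing the PR-UAS-bla reporter, compound effects on promegestone-driven (1 nM) beta-lactamase expression are assessed after 16 hr using a fluorescent FRET substrate incubated 2 hr at room temperature.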

[15] = molecular target: Nuclear receptor subfamily 1 group I member 2 (Rattus norvegicus) (UniProt Q9R1A7); assay: Rat pregnane X receptor (rPXR) activation by small molecules, qHTS assay (AID 1346983); details: rPXR luciferase reporter cells, One-Glo luminescence, 24 h; stronger effect = higher value; further: nearly all actives have a fitted effect of over 20% in size
How it was run: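 Cell-based rPXR activation assay: rPXR cells, 2,000 per well, rested 5hr at 37 C, then exposed to compounds in DMSO for 24 hr at 37 C. Luciferase activity read by One-Glo luminescence after 30 min at room temperature.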

[16] = molecular target: Nuclear receptor subfamily 1 group I member 2 (Homo sapiens) (UniProt O75469); assay: CYP3A4 induction through human pregnane X receptor (PXR) by small molecules, qHTS assay (AID 1346984); further: nearly all actives have a fitted effect of over 40% in size; further: potency means the concentration at half of the fitted maximal effect
How it was run: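 DPX-2 HepG2 cells carrying a PXR response element and CYP3A4-promoter luciferase construct, treated with compounds 24 hr at 37C. Then P450-Glo CYP3A4 Luciferin-IPA substrate (3uM final) for 3 hr at 37C, One-Glo added, luminescence read.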

[17] = molecular target: Cytochrome P450 2D6 (Homo sapiens) (UniProt P10635); assay: Cytochrome P450 Family 2 Subfamily D Member 6 (CYP2D6) small molecule antagonists: luciferase reporter qHTS assay (AID 1671196); further: nearly all actives have a fitted effect of over 50% in size; further: potency means the concentration at half of the fitted maximal effect
How it was run: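 Cell-free P450-Glo system: CYP2D6 with proluciferin substrate was pre-incubated with compound for 10 min, then reacted with NADPH regeneration for 1 h at room temperature. Luciferin product was detected after 20 min, and data were reported as relative luminescence units.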

[18] = molecular target: Cytochrome P450 2C19 (Homo sapiens) (UniProt P33261); assay: Cytochrome P450 Family 2 Subfamily C Member 19 (CYP2C19) small molecule antagonists: luciferase reporter qHTS assay (AID 1671197); further: nearly all actives have a fitted effect of over 65% in size; further: potency means the concentration at half of the fitted maximal effect
How it was run: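 Compounds were tested on CYP2C19 activity via proluciferin conversion to luciferin. The 37C, 1 h reaction followed NADPH addition; detection reagent stopped it.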

[19] = qHTS assay to identify small molecule agonists of the TGF-beta/Smad signaling pathway (AID 1346859; active means well fitted activation curve with a large enough effect in the signal ratio in the repeat runs, not every such curve was filed as active; the % refers to the signal ratio; further: series mostly up to about 77 µM)
How it was run: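 Each well held 4,000 SBE-bla HEK 293T cells incubated overnight before compound addition; 5 hr later the cleavable FRET substrate went on for 2 hr at room temperature, and fluorescence was read at two emissions.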

[20] = molecular target: Nuclear receptor subfamily 1 group I member 2 (Homo sapiens) (UniProt O75469); assay: Human pregnane X receptor (PXR) activation by small molecules, qHTS assay (AID 1346985); further: nearly all actives have a fitted effect of over 40% in size
How it was run: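 DPX-2 cells (HepG2 co-transfected with a PXR response element and a CYP3A4-promoter luciferase construct) were seeded at 2,000 per well, rested 5 hr at 37C, then exposed to DMSO-dissolved compounds for 24 hr. Activation was read as luciferase luminescence.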

Chain of Progesterone receptor (Homo sapiens) (P06401 whole entry, looked up): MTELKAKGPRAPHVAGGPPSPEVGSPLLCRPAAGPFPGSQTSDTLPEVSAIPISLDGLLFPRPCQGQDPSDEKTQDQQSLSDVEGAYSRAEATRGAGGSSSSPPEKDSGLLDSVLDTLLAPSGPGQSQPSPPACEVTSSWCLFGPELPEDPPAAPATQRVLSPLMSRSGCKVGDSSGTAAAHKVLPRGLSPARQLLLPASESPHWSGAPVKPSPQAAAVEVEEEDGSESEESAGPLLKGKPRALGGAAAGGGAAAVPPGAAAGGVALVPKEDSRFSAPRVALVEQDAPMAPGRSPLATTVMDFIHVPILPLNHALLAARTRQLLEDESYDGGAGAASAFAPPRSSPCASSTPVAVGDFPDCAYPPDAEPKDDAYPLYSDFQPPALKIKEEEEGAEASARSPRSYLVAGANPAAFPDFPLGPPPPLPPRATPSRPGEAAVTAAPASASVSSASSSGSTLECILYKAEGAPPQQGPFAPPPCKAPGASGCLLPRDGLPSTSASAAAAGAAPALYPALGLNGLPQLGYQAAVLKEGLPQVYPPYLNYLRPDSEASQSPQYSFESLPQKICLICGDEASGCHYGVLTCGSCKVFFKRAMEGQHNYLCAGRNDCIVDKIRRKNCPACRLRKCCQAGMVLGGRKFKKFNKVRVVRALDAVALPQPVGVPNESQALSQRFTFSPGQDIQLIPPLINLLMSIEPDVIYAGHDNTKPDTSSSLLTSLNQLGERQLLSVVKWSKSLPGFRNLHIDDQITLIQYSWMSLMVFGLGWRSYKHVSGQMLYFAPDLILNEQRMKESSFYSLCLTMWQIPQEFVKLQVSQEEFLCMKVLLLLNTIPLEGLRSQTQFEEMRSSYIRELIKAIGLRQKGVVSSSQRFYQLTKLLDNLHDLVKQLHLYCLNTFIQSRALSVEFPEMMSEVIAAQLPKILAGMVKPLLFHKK
Chain of Thyrotropin-releasing hormone receptor (Homo sapiens) (P34981 whole entry, looked up): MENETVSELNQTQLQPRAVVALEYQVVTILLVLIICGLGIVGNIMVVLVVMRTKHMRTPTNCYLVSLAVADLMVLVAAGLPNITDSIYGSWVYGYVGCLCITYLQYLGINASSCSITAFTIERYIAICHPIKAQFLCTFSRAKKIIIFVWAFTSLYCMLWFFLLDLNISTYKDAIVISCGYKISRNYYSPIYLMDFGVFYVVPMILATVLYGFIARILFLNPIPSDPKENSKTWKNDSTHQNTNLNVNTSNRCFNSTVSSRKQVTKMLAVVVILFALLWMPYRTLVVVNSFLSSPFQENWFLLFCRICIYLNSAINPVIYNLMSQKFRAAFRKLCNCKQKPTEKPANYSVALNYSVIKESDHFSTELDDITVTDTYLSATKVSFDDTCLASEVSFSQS
Chain of Nuclear receptor subfamily 1 group I member 2 (Homo sapiens) (O75469 whole entry, looked up): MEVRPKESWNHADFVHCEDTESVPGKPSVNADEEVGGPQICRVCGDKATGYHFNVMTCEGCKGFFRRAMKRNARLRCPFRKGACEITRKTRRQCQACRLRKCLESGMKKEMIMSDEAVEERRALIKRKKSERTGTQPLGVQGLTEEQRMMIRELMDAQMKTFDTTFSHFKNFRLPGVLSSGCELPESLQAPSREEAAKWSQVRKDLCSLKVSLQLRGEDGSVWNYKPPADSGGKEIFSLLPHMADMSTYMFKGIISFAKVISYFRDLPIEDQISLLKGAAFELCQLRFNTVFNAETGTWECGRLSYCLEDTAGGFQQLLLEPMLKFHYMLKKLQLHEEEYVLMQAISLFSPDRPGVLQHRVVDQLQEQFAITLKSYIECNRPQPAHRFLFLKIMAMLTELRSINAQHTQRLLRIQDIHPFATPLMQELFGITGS
Chain of Cytochrome P450 2D6 (Homo sapiens) (P10635 whole entry, looked up): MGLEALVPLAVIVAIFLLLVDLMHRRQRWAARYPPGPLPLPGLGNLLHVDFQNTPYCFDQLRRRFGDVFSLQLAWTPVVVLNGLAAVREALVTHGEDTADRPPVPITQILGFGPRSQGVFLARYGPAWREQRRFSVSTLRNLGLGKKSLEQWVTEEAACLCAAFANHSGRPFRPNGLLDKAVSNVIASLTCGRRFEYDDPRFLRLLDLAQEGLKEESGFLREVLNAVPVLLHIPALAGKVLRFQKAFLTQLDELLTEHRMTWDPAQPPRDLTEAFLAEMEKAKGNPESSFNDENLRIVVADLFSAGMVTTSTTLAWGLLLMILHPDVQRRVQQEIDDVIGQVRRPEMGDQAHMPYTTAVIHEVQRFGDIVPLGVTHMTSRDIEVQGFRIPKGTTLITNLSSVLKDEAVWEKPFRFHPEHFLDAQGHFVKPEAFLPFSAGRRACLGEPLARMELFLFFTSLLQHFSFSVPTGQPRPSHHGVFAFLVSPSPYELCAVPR
Chain of Cytochrome P450 2C19 (Homo sapiens) (P33261 whole entry, looked up): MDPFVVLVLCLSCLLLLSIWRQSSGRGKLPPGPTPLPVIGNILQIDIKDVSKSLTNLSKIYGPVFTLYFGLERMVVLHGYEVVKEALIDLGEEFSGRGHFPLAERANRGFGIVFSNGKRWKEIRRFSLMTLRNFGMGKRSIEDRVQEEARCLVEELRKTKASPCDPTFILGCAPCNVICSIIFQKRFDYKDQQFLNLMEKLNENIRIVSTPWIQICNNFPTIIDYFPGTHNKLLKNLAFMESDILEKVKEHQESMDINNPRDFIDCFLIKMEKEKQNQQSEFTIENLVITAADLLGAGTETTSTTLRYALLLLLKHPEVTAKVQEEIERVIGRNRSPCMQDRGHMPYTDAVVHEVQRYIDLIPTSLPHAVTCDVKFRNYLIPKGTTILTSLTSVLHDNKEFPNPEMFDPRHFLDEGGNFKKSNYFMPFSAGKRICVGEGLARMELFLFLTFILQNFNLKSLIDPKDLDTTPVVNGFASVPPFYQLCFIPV
Chain of Nuclear receptor subfamily 1 group I member 2 (Rattus norvegicus) (Q9R1A7 whole entry, looked up): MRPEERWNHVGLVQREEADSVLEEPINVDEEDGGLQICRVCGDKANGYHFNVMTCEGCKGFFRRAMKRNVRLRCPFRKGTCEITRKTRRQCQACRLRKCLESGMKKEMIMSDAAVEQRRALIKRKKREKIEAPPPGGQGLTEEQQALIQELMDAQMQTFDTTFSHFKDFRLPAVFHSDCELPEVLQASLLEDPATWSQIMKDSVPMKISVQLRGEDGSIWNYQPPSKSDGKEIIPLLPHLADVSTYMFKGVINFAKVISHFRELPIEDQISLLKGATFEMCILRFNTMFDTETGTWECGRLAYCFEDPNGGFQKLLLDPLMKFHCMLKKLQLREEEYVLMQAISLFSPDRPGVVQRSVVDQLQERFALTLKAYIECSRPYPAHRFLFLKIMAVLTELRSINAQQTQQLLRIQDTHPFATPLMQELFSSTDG

| Structure (SMILES) | Potency [1] | Potency [2] | Potency [3] | Potency [4] | Potency [5] | Potency [6] | outcome [7] | Potency [8] | Potency [9] | Potency [10] | Potency [11] | Potency [12] | Potency [13] | Potency [14] | max activation [15] | Potency [16] | Potency [17] | Potency [18] | Potency [19] | Potency [20] |
| --- | --- | --- | --- | --- | --- | --- | --- | --- | --- | --- | --- | --- | --- | --- | --- | --- | --- | --- | --- | --- |
| O=c1oc2cc(O)ccc2c2oc3cc(O)ccc3c12 | inactive | inactive | inactive | inactive | inactive | inactive | inactive | inactive | inactive | inactive | inactive | inactive | 65.7 µM (active) | – | – | – | – | – | – | – |
| COc1ccc2cc1Oc1ccc(cc1)C[C@H]1c3c(cc4c(c3Oc3cc5c(cc3OC)CCN(C)[C@@H]5C2)OCO4)CCN1C | inactive | – | inactive | inactive | inactive | inactive | inactive | 11.9 µM (active) | – | 29.8 µM (active) | inactive | 26.6 µM (active) | 9.44 µM (active) | inactive | -17.4% (inactive) | 10 µM (active) | 15.5 µM (active) | inactive | – | – |
| O=c1[nH]c2ccccc2n1CCCN1CCN(C(c2ccccc2)c2ccccc2)CC1 | inactive | – | – | inactive | inactive | – | – | 33.5 µM (active) | – | – | inactive | – | 4.22 µM (active) | 29.8 µM (active) | – | – | 0.692 µM (active) | – | – | – |
| Fc1ccc(C(c2ccc(F)cc2)N2CCNCC2)cc1 | inactive | – | – | inactive | inactive | inactive | inactive | inactive | inactive | inactive | inactive | inactive | inactive | inactive | – | – | 2.19 µM (active) | inactive | – | – |
| O=S(=O)(O)c1ccc(N=Nc2c(O)ccc3ccccc23)cc1 | inactive | 8.63 µM (active) | 7.7 µM (active) | inactive | inactive | inactive | inactive | 27.3 µM (active) | inactive | 30.6 µM (active) | inactive | 30.6 µM (active) | – | – | – | – | 35.6 µM (active) | 11.2 µM (active) | inactive | – |
| CCCCCCCCCCCC(=O)OCC(C)OC(=O)CCCCC(=O)O (stereo not given) | inactive | – | inactive | inactive | inactive | inactive | – | inactive | inactive | inactive | inactive | inactive | inactive | inactive | – | – | inactive | inactive | inactive | – |
| S=c1nccc[nH]1 | inactive | inactive | inactive | inactive | inactive | inactive | inactive | inactive | inactive | inactive | inactive | inactive | inactive | – | – | – | 31.8 µM (active) | 31.8 µM (active) | inactive | – |
| CC(=O)OCC=C(C)C | inactive | – | inactive | inactive | inactive | – | – | inactive | inactive | inactive | inactive | inactive | inactive | inactive | – | – | inactive | inactive | inactive | – |
| Cc1c(N)cccc1C(F)(F)F | inactive | – | – | inactive | inactive | inactive | – | inactive | inactive | inactive | inactive | inactive | inactive | inactive | – | – | inactive | – | inactive | – |
| C1CCC(SSC2CCCCC2)CC1 | inactive | inactive | – | inactive | inactive | – | – | inactive | inactive | inactive | inactive | inactive | inactive | inactive | – | – | inactive | inactive | inactive | – |
| CCC(C)n1ncn(-c2ccc(N3CCN(c4ccc(OC[C@H]5CO[C@](Cn6cncn6)(c6ccc(Cl)cc6Cl)O5)cc4)CC3)cc2)c1=O (stereo not given in full) | inactive | – | – | inactive | inactive | inactive | – | – | inactive | 5.96 µM (active) | inactive | inactive | 2.98 µM (active) | inactive | – | – | inactive | – | inactive | – |
| CCCCCCCCCCCCCCCC[N+](C)(C)CC | inactive | 68.8 µM (active) | 68.8 µM (active) | 43.8 µM (active) | 55.1 µM (active) and 26.8 µM (active) | 30.2 µM (active) and inactive | inactive | 54.6 µM (active) | inactive | 43.4 µM (active) and 29.8 µM (active) | inactive | 61.3 µM (active) | inactive | – | -22.3% (inactive) | inactive | 566 nM (active) and 871 nM (active) | inactive | – | inactive |
| CC1=Nc2ccccc2C1(C)C | inactive | – | inactive | inactive | inactive | inactive | inactive | inactive | inactive | inactive | inactive | inactive | – | 30.7 µM (active) | – | – | 71.1 µM (active) | 63.4 µM (active) | inactive | – |
| CCC(COC(=O)CCS)(COC(=O)CCS)COC(=O)CCS | inactive | inactive | – | inactive | inactive | inactive | – | inactive | inactive | inactive | inactive | inactive | 21.7 µM (active) | inactive | – | – | inactive | – | inactive | – |
| CCCC(=O)OCOC(=O)C1=C(C)NC(C)=C(C(=O)OC)C1c1cccc(Cl)c1Cl (stereo not given) | inactive | inactive | inactive | inactive | inactive | – | – | inactive | inactive | inactive | inactive | inactive | – | – | – | – | inactive | 1.74 µM (active) | inactive | – |
